Sm TGR block: qHTS Assay for the Inhibitors of Schistosoma Mansoni Peroxiredoxins; purified TGR, DTNB reduction, TNB absorbance 405 nm; Potency, µM (highest dose often 114 µM), without a hit: at the top dose activity change, negative = inhibition, hits mostly inhibitors; Schistosoma mansoni thioredoxin glutathione reductase (TGR), Q962Y6; hit rate 3% among 360,000; further: potency means the concentration at half of the fitted maximal effect; on the % scale 0 is the no-effect control and ±100 the full control effect; nearly all actives have a fitted effect of over 60% in size
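Kinetic colorimetric format: TGR-catalysed, NADPH-driven DTNB reduction monitored via TNB absorbance. Enzyme dispensed at 20 nM; compound exposure 15 min at room temperature before reaction start.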
HCMV inh: qHTS Assay for inhibitors of the human cytomegalovirus (HCMV); HFF cells, HCMV-luciferase reporter, 72 h; active compounds read low; activity change, negative = inhibition, % at 57.5 µM; hit rate 4.5% among 410,000; AID 1259415, 2018; in the data active means activity change below about -60%; inconclusive means no clear call, values can overlap the other calls; inactive means above about -39%; further: on the % scale 0 is the no-effect control and ±100 the full control effect
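Human foreskin fibroblasts infected with luciferase-reporter HCMV at MOI 1 PFU/cell, compounds at two doses. Luciferase measured 72 h post infection; normalized to buffer-only basal and Salinomycin (10uM) controls.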
HCV inhibitor: qHTS Assay for Inhibitors of Hepatitis C Virus (HCV) | hit rate 3.4% among 340,000 | Potency, µM (titrated, usually from 41.8 µM), inactives show top-dose activity change, negative = inhibition, most hits filed as inhibitors | Huh7.5.1 HCVcc-Cre infection, luciferase reporter, 44 h; further: potency means the concentration at half of the fitted maximal effect; on the % scale 0 is the no-effect control and ±100 the full control effect
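Whole-lifecycle infectious HCVcc-Cre system; cells 1,000/well, compound then virus (~0.5 moi) added 4 h after plating, 44 h culture. Luciferase read 15 sec following 15 min substrate incubation, room temp.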
SARS PLpro yeast: qHTS of Yeast-based Assay for SARS-CoV PLP; S. cerevisiae expressing SARS-CoV PLpro, growth rescue; Potency, µM (series often up to 32.9 µM), without a hit: top-dose activity, positive = growth rescue, actives largely listed as activators; hit rate 0.19% among 330,000; calls by dose curve; further: potency means the concentration at half of the fitted maximal effect; 0% is about no effect; nearly all actives have a fitted effect of over 55% in size
Pf growth 96h: Primary qHTS for delayed death inhibitors of the malarial parasite plastid, 96 hour incubation | P. falciparum luciferase reporter growth, 96 h | Potency, µM (highest dose often 28.7 µM), for inactives: at the highest dose activity change, negative = inhibition, actives largely listed as inhibitors | hit rate 6.9% among 320,000 | AID 504834, 2011; further: potency means the concentration at half of the fitted maximal effect; on the % scale 0 is the no-effect control and ±100 the full control effect
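Cell-based qHTS: luciferase-tagged P. falciparum in erythrocytes (2% hematocrit, 0.05% parasitemia final) incubated with compounds for 96 hours, 37 C, 5% CO2; luciferase detection reagent then added and luminescence measured.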
Pf growth 48h: Primary qHTS for delayed death inhibitors of the malarial parasite plastid, 48 hour incubation. AID 504832, 2011. P. falciparum luciferase growth in erythrocytes, 48 h. hit rate 5.9% among 310,000. Potency, µM (highest dose often 28.7 µM), for the others: top-dose activity change, negative = inhibition, actives largely listed as inhibitors; further: potency means the concentration at half of the fitted maximal effect; on the % scale 0 is the no-effect control and ±100 the full control effect
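Luminescence readout; reporter = integrated firefly luciferase in P. falciparum. RBC culture at 2% hematocrit, 0.1% parasitemia final, 37 C/5% CO2; decreased signal taken as growth inhibition.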
Active calls of the source: *; ? = inconclusive; nt = no result shown; + = active, no number; [ ] = another dose, or the depositor's remark. In the library only some 15% were active in any assay of this set; here they are far more common. Unless noted, the call rests on the fitted dose curve; in most records, active means well fitted curve in the direction sought with a large enough effect; inconclusive means small, poorly fitted or top-dose-only effect, or another doubt; inactive means no such curve, though single readings can be large; an effect the other way counts as inactive or inconclusive.

SMILES	Sm TGR block	HCMV inh	HCV inhibitor	SARS PLpro yeast	Pf growth 96h	Pf growth 48h
CCOC(=O)/C(=C\c1ccc(N2CCC(c3ccccc3)=N2)cc1)C(C)=O	nt	14.7	-8.8%	nt	nt	nt
Cc1ccc(Cn2c(=O)n(CCc3ccccc3)c(=O)c3sc4ccccc4c32)cc1	5.0%	35.0	nt	nt	nt	nt
Oc1ccccc1C1CC(c2cccs2)=NC(c2cccc(Br)c2)N1 (configuration not stated)	-28.7%	57.0	21.9%	-21.0%	2.62µM*	?
O=C(NCC1CCCO1)/C(=C\c1ccc(Cl)cc1)NC(=O)c1ccccc1 (configuration not stated)	14.7%	-26.0	6.4%	1.5%	0.828µM*	27.3%
Cn1cc(C(F)(F)F)nc1-c1ccc(OCC(O)CNCCOc2ccc(O)c(C(N)=O)c2)cc1 (configuration not stated)	-3.2%	5.4	?	1.6%	?	9.28µM*
CC(=O)Nc1sc2c(c1-c1nc3ccccc3s1)CCN(C(C)C)C2	16.0%	nt	8.91µM*	4.3%	4.15µM*	3.7µM*
COc1ccc(CN(C)C(=O)c2cccc(C(=O)N(C)Cc3ccc(OC)cc3)c2)cc1	-6.9%	-71.3*	11.2µM*	-0.8%	?	?
Cc1ccc(F)c(S(=O)(=O)NC(=O)C2(C)CCN2C(=O)C/C=C/c2ccccc2)c1 (configuration not stated)	nt	-24.8	nt	nt	nt	nt
CCOc1ccc(-c2nnc(N3CCOCC3)c3ccccc23)cc1	-3.3%	?	?	-1.0%	?	?
CN1C(=O)NC(c2ccc(Cl)cc2)C2=C1CC(C)(C)CC2=O (configuration not stated)	-0.6%	30.7	16.5%	0.4%	?	2.8%[0.00184 µM]
CC(C)[C@H](N)C(=O)N1CCC(C(=O)N[C@@H](Cc2ccccc2)C(=O)NCc2ccc(F)cc2)CC1	-17.7%	26.2	-25.4%	?	6.9%	-0.7%
CCCNc1nc2c(c(=O)n(C)c(=O)n2C)n1CCc1ccccc1	0.0%	-64.7*	14.1µM*	-8.7%	?	-16.2%
COc1cc(C2NC(=O)NC(O)(C(F)(F)F)C2C(=O)c2cccs2)ccc1O (configuration not stated)	?	24.1	-2.1%	3.9%	13.1µM*	0.0%
Cn1c(N2CCCCC2)nc2c1c(=O)[nH]c(=O)n2C	1.6%	0.5	-1.1%	17.1%	10.4µM*	-0.5%
Cc1nc(-c2cc(-c3nc(-c4cc(C(F)(F)F)cc(C(F)(F)F)c4)no3)no2)cs1	-1.4%	64.3	9.6%	1.2%	31.3%	23.5%
COc1cc(/C=C/[N+](=O)[O-])ccc1OC(=O)c1cc2ccccc2oc1=O	?	-72.3*	7.5%	-17.6%	11.6%	?
COc1ccc(NC(=O)CCCn2nc(C)c3c(C)n(-c4ccccc4)nc3c2=O)cc1	-6.1%	-36.1	-11.4%	2.1%	?	-17.9%
O=C(Nc1cccc(F)c1)c1ccc(-c2ccccc2)s1	6.9%	26.1	nt	nt	nt	nt
O=C(COC(=O)c1ccc(=O)[nH]c1)Nc1cccc(S(=O)(=O)N2CCOCC2)c1	14.3%	0.0	9.6%	0.3%	7.0%	?
CC(C)CC(=O)Nc1cc([N+](=O)[O-])ccc1Cl	9.6%	-24.6	-4.4%	?	45.9%	1.3%
COc1cc(C2NC(=O)NC(O)(C(F)(F)F)C2C(=O)c2ccc(Cl)cc2)ccc1O (configuration not stated)	?	-30.6	20.1%	1.3%	44.6%	6.2%
O=S(=O)(c1cnc(Cl)c(Br)c1)N1CCN(c2ncccn2)CC1	-0.5%	15.9	-7.8%	1.7%	?	73.6%
O=C(O)/C=C/c1cccc2c1OCCO2	11.7%	2.4	2.9%	-1.9%	41.4%	?
COc1ccc(C)cc1NC(c1nnc(-c2ccccc2)o1)c1ccc(F)cc1Cl (configuration not stated)	0.4%	-4.6	nt	nt	nt	nt
C/C(=N\N=C1\NC(=O)C(Cc2ccccc2)S1)c1ccccc1 (configuration not stated)	-2.0%	22.4	-16.6%	-25.0%	?	?
SMILES	Sm TGR block	HCMV inh	HCV inhibitor	SARS PLpro yeast	Pf growth 96h	Pf growth 48h
CC(C)C(=O)N1CCC(c2nc(-c3ccc(S(=O)(=O)N4CCCC4)cc3)no2)CC1	6.8%	-72.9*	?	3.2%	-22.6%	0.0%
CC1CC(C)CN(C(=O)c2nn(C)c3c2CS(=O)(=O)c2ccccc2-3)C1 (configuration not stated)	-6.1%	-17.0	5.7%	13.1%	?	25.4%
CNc1nc(-c2c[nH]c3ccccc23)cs1	-12.3%	0.5	?	-12.6%	?	nt
O=C(Cc1cccc(NC(=O)C2CCCN(C(=O)C3CCCCC3)C2)c1)Nc1cccc(C(=O)N2CCCC2)c1 (configuration not stated)	0.7%	-17.2	-19.9%	0.6%	?	4.15µM*
CCOC(=O)c1[nH]c2ccc(OC)cc2c1NC(=O)NC(C)C	9.8%	58.6	0.3%	3.5%	14.1%	?
O=C(Nc1ccccc1)N1CCC(c2nc(-c3ccc(S(=O)(=O)N4CCOCC4)cc3)no2)CC1	0.0%	-37.6	10µM*	0.1%	8.28µM*	?
COc1ccccc1N1CCN(C(=O)Cn2c(=O)nc(-c3ccccc3)c3ccccc32)CC1	-9.2%	-8.3	nt	nt	nt	nt
CCOC(=O)c1[nH]c2ccc(OC)cc2c1N=CN(C)C	-0.4%	27.5	-7.5%	0.1%	0.131µM*	7.0%
COc1cc(/C=C/[N+](=O)[O-])ccc1OC(=O)c1cccnc1	1.78µM*	16.9	17.9%	-12.4%	9.7%	?
Cc1ccc(C)c(N2CCN(c3cc(C)nc4c(-c5ccc(Cl)cc5)c(C)nn34)CC2)c1	2.4%	24.5	nt	nt	nt	nt
Cc1cc(C)c(C)c(S(=O)(=O)NCCCn2ccnc2)c1C	-2.1%	-2.2	12.4%	0.9%	6.57µM*	?
CN(Cc1ccccc1)C(=O)CC(=O)N(C)Cc1ccccc1	-1.0%	27.0	14.8%	22.3%	0.0%	18.7%
O=C(OCC(=O)N1CCCCC1)c1c[nH]c2ccccc12	-6.7%	-11.8	4.6%	-0.9%	243.9%	129.4%
O=S(=O)(c1ccc(N2CCN(Cc3ccccc3)CC2)nc1)N1CCCC1	-12.5%	-34.9	-28.8%	-1.7%	26.0%	-18.2%
CCOC(=O)c1ccccc1NC(=O)N(Cc1ccc(CC)cc1)Cc1cn[nH]c1-c1ccc(OC)cc1	0.1%	-63.2*	nt	nt	nt	nt
Cc1nc(N=C(N)N)nc2ccccc12	-3.1%	-81.0*	14.1µM*	-1.3%	5.6%	?
Cc1ccc(Nc2nc(-c3sc(NC(=O)c4cccc(Cl)c4)nc3C)cs2)cc1	84.4%	nt	nt	1.3%	4.15µM*	2.33µM*
Clc1ccc(Oc2nc(N3CCOCC3)nc(N3CCOCC3)n2)cc1	9.1%	19.6	-17.9%	nt	nt	4.4%
